For the first experiment, the target named is SCN4A. As to the kind of experiment: pooled miR-30 sensor sort-seq; sequence = guide strand. As to conditions: shRNA.
The sequence TTCAGAACCATCTCTGCTGTGA displayed a sensor-assay potency score (higher = more potent) of 0.403. TAGTCCTGTGTCATGAGGCGGA gave a sensor-assay potency score (higher = more potent) of -0.484. TTGTAGTCAGCTGTGCTGCAGA showed a sensor-assay potency score (higher = more potent) of -0.246.

Regarding TTGAGCACGATGCAGATGGTGA, the sensor-assay potency score (higher = more potent) was -0.925. As to TTGTACAGGATGTCCACCTTGA, the sensor-assay potency score (higher = more potent) was found to be 0.539. Turning to TTGATGCAGTAGTAGAACTTGC, the sensor-assay potency score (higher = more potent) was -0.382. Still for that read-out and setting: the result for TGCTCGACAATCTTGAAGCAGG reads -1.33. Same read-out and setting: under TTGACCTTGACATTGAGCCAGC stands -0.555. Regarding TTGATGAGCATGTTCAGCGTTG, the sensor-assay potency score (higher = more potent) is -0.377.

The target in the next experiment is SDHAF1. The description is as above. As to conditions: shRNA.
In the case of TACTCGATGCGCAGCACGTCGG, the sensor-assay potency score (higher = more potent) was -1.32. On to ATGCGCAGCACGTCGGACCGCG, for which the sensor-assay potency score (higher = more potent) is -1.11. The same measure, in the same setting: the result for TCGTGGGGGTTCCTTGGACTGT reads -2.02. Take ATGCTGCCGGAACTCTGCCCGC: the sensor-assay potency score (higher = more potent) is -1.77.

For the sequence TGGACTGTCGCCGTCGTCAGGC, the sensor-assay potency score (higher = more potent) was -0.932. Still for that read-out and setting: the result for TCGATGCGCAGCACGTCGGACC reads -1.24.

As to TCCTTGGACTGTCGCCGTCGTC, the sensor-assay potency score (higher = more potent) was -1.69. In turn, TGCGCAGCACGTCGGACCGCGG returned a sensor-assay potency score (higher = more potent) of -1.5. TTGGACTGTCGCCGTCGTCAGG displayed a sensor-assay potency score (higher = more potent) of -1.17.

TACAGGCTCAGAACCTGCCTCT yielded a sensor-assay potency score (higher = more potent) of -0.402. For the sequence TGTCGCCGTCGTCAGGCTGGGA, the sensor-assay potency score (higher = more potent) is -1.53. Regarding ACTGTCGCCGTCGTCAGGCTGG, the sensor-assay potency score (higher = more potent) was -1.04.

A further experiment concerns the target SDR9C7. Described as above. As to conditions: shRNA.
The sequence TTGCCGAGAATGGCTGTCCGAT showed a sensor-assay potency score (higher = more potent) of -0.982. The same measure, in the same setting: under TAGAGCTCACGCCTTATGCTGT stands -0.719. Same read-out and setting: under TTCGCTCTTGGTGACATCCAGT stands -0.405; under AACTTGTCAGTATAGATGCGGA, -0.682; under TTATGTTTTTTAACTTGTCAGT, -0.963. Same read-out and setting: the result for TTAGGATGAAATCTGTCACAGG reads -0.552; that for TAACTTGTCAGTATAGATGCGG, -0.0735; that for TTGATGACATCTCTGACTCTGG, 0.0736.

Take ATGCTGTTGATGACATCTCTGA: the sensor-assay potency score (higher = more potent) is -0.812. As to TTGCAGTTCTTGAACCAGCGAT, the sensor-assay potency score (higher = more potent) is -0.518. On the same count and under the same terms, the result for TTGTTCGCCCACTTTGTCCCTC reads -0.717; that for TTGATGCTTTCGCTCTTGGTGA, -1.21.

The next experiment concerns the target SEC11C. Described as above. Particulars: shRNA.
As to ATTATTATCTCCTTTAGTCAGA, the sensor-assay potency score (higher = more potent) was -0.731. As to TTTGATTACTCTGTGAACTATT, the sensor-assay potency score (higher = more potent) was -0.483. Consider TAAAACCTGGTAATAGAGCTGG, for which the sensor-assay potency score (higher = more potent) is -0.222.

In turn, TTGGAATGTCTCGTCCTTCAAC registered a sensor-assay potency score (higher = more potent) of -1.07. Turning to TGAACTATTGGAATGTCTCGTC, the sensor-assay potency score (higher = more potent) came to 0.149.

ATCTTTTTCATGAACTTTGATT returned a sensor-assay potency score (higher = more potent) of -1.19. The same measure, in the same setting: under ATGAACTTTGATTACTCTGTGA stands -0.369.

Values taken from the OligoGym collection.
Further: reference of the scale not given here.
